The values below come from PubChem BioAssay (NCI).

Structures are written as SMILES. This is part of a sample that, as a whole, favours compounds with a hit. Of some 79,000 tested, about 15% had one in any assay. Unmarked numbers belong to inactive results. Activity calls are given as the source filed them. Rule as the data show it: active = growth inhibition above about 70%; inactive = the rest.

The assay is described as follows: NCI Yeast Anticancer Drug Screen. Data for the bub3 strain (AID 167). The note with it: S. cerevisiae bub3 mutant strain, at 50.0 µM, active compounds read high. A digest of the protocol: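 Mutant yeast screening strain plus compound; vehicle-treated cultures serve as the 0% inhibition reference.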
For `CC1(C)N=C(C(N)=O)c2[nH]cnc2N1`, the growth inhibition was 11.3%.
As for `CN(C(=O)C1C2c3ccccc3C(c3ccccc32)C1C(=O)N(C)c1ccccc1)c1ccccc1` (stereo not given), the figure is 1.1%.
Next, `CCc1c(CBr)c(=O)[nH]c2ccccc12`: 1.3%; `CCCCNC(=O)C(CCCC)C(CCC)(CCC)CCCC` (stereo not given): 55.3%.
As for `COc1cccc2c1C(=O)c1c(O)c3c(c(O)c1C2=O)C[C@@](O)(c1csc(-c2ccncc2)n1)C[C@@H]3OC1CC(N)C(O)C(C)O1` (stereo not given in full), the figure is -2.25%; as for `CO[C@H]1CC[C@@]2(C)C(=CC[C@H]3[C@@H]4CC[C@H]([C@H](C)CCCC(C)C)[C@@]4(C)CC[C@@H]32)C1`, 17.2%.
Take `CN(C)c1nc(=O)c2c(ccc3ccccc32)o1`: the growth inhibition was 0.55%.
As for `NCC(=O)Nc1ccc(C(=O)O)cc1`, the figure is 4.05%.
As for `CCNC(=S)N/N=C/c1cc(OC)ccc1O`, the figure is 23.1%.
For the compound `CC(C)COC(=O)N1N=NC2C3OC(CC3=O)C21` (stereo not given), the growth inhibition is -13.2%.
Next, `CCCSc1nc2c(c(=O)n(C)c(=O)n2C)n1C`: 9.15%; `O=C(Nc1cccc([N+](=O)[O-])c1)Nc1ccccc1F`: 19.2%; `FS(F)(F)(F)(F)c1cccc(NC(=S)SCc2ccc3c(c2)OCO3)c1`: 98.8% (active).
For the compound `C/C(=N\Nc1ccc2ccccc2n1)c1ccccc1O`, the growth inhibition is -66.5%.
`N.N.N.N.N.O=S(=O)([O-])S(=O)(=O)[O-].[Co+3]`: the growth inhibition is -2.05%.
Next, `CC(C)(C)NC(=O)NCC1CCCC1NC(=O)NC(C)(C)C` (stereo not given): 7.35%; `CCNC(=S)NC1CCCCC1`: -13.1%; `CCOC(=O)Cc1c(Cc2[nH]c(C(=O)OCc3ccccc3)c(CC(=O)OCC)c2CC(=O)OCC)[nH]c(C(=O)OCc2ccccc2)c1CC(=O)OCC`: -3.35%.
Consider `CCN(CC)CCNc1cc(OC)c(N)c2cccnc12`, for which the growth inhibition is 46.6%.
Next, `O=[N+]([O-])C1CC(O)C(O)CC1c1ccc2c(c1)OCO2` (stereo not given): 1.95%.
For `Cc1n(C)nn[n+]1C`, the growth inhibition is 7.9%.
Regarding `COc1ccc(N=Cc2cc(OC)c(OC)c(OC)c2)cc1`, the growth inhibition is -12.9%.
As for `c1cn2cnnc2n2cnnc12`, the figure is -0.8%; as for `COc1ccc(NC2CC(C)N(C(=O)c3ccccc3)O2)cc1` (stereo not given), -21.6%.
As for `CC/C=C\CCCCC`, the figure is -10.8%; as for `O=C(O)CSC(CC(=O)O)C(=O)O` (stereo not given), 21.6%; as for `O=C(ON=C1c2ccccc2C(Br)C(Br)c2ccccc21)c1cc([N+](=O)[O-])cc([N+](=O)[O-])c1` (stereo not given), 21.1%.
As for `Cc1cc(OC(=O)c2c(C)cc(OC(=O)c3c(C)cc(O)cc3O)cc2O)cc(O)c1C(=O)O`, the figure is -27.4%; as for `CCOC(=O)NCc1ccccc1`, -6.35%.
`CNCCCC1c2ccccc2C=Cc2ccccc21`: the growth inhibition is 0.15%.
As for `COc1cc(C(=O)O)cc(O)c1OC`, the figure is 2.4%.
With `O=C(O)CSc1nc2cc(Cl)c(Cl)cc2[nH]1`, the growth inhibition was 13.1%.
As for `[Cl][Tb]([Cl])[Cl]`, the growth inhibition is 37.2%.
Take `CCCOC(=O)COc1ccccc1`: the growth inhibition was -11.4%.
As for `CC12CCC(=O)C=C1CCC1C2CCC2(C)C1CCC2(O)C(=O)Cn1c(=O)[nH]cc(F)c1=O` (stereo not given), the figure is -1.2%.
As for `O=S(=O)(O)O.[NH-]CC1(C[NH-])CCCCC1.[Pt+2]`, the figure is -28.6%; as for `CNCC(OC(C)C)c1ccc(O)c(O)c1` (stereo not given), -19.2%.
As for `S=c1nc[nH]c2c1CN(Cc1ccccc1)CC2`, the figure is -4.95%.
As to `O=C1C(Cc2ccccc2)CCCC1Cc1ccccc1` (stereo not given), the growth inhibition was -6.4%.
As for `Cn1ccnc1Sc1ccccn1`, the figure is 7.3%.
